Results on 40 compounds are retold here after PubChem BioAssay (NCI).

This is part of a sample that, as a whole, favours compounds with a hit. Of some 83,000 tested, about 20% had one in any assay.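 Single-concentration screen, 48 h exposure, 96-well plates. Endpoint: percent growth. Below 10 = active.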 Calls of active or inactive are those of the source.

This test concerns SN12C renal. Kind of test: NCI-60 one-dose screen, 48 h (100 = growth as untreated, 0 = no growth, -100 = all killed). As to conditions: 10 µM unless noted. The protocol: Growth inhibition of the SN12C human tumor cell line is measured as a screen for anti-cancer activity. Cells are grown in 96 well plates and exposed to the test compound for 48 hours. Compounds are tested at a single concentration, which is 10^-5 M for most compounds. The reported endpoint is percent growth (GI% or GIPRCNT), where numbers from 0 - 100% represent growth inhibition, and numbers from -100% - 0 represent cell death. For example, a value of 40 represents 60% growth inhibition. A value of 0 means no net growth occurred over the course of the experiment. A value of -40 indicates 40% of cells at the beginning of the experiment died by the end of the experiment. A value of -100 means all cells are dead at the end of the experiment.
NCI-60 Human Tumor Cell Lines Screen was performed using the standard one-dose NCI protocol, which is described in more detail at https://dtp.cancer.gov/discovery_development/nci-60/default.htm.
Compounds with GIPRCNT values below 10 were considered active. Activity score was based on GIPRCNT using the following formula: […]
Score is 0 for GIPRCNT values of 100 or above, 50 for GIPRCNT values of 0, and 100 for GIPRCNT values of -100.
For the compound `O=[N+]([O-])c1cc(S(=O)(=O)c2ccc(F)c([N+](=O)[O-])c2)ccc1F`, the growth was 108% (inactive).

For the compound `N=c1c(S(=O)(=O)c2ccccc2)cc2c(=O)n3ccccc3nc2n1C1CCCC1`, the growth is 87.2% (inactive).

With `Fc1cccc(-c2[nH]nc3nc(Nc4cccnc4)sc23)c1`, the growth was 58.5% (inactive).

Turning to `CC1(C)CC[C@]2(CO)CC[C@]3(C)C(=CC[C@@H]4[C@@]5(C)CC[C@H](NCO)C(C)(C)[C@@H]5CC[C@]43C)[C@@H]2C1`, the growth is -75.2% (active).

In the case of `CCOc1ccc(NC(=O)c2ccoc2COc2ccccc2)cc1`, the growth was 99.1% (inactive).

Take `COc1ccc2c(c1)c(-c1nc(-c3c[nH]c4ncccc34)cs1)cn2C`: the growth is 74.5% (inactive).

As to `COc1ccc2c(c1)c(-c1nc(-c3cn(C)c4ncccc34)cs1)cn2CCCN1CCCCC1`, the growth is 76.2% (inactive).

Consider `COc1ccc(-c2nc3ccccn3c2-c2nc3ccc(Cl)cc3[nH]2)cc1`, for which the growth was 97.3% (inactive).

On to `CCSc1sc(-c2ccc(C)cc2)nc1[P+](c1ccccc1)(c1ccccc1)c1ccccc1`, for which the growth was 2.07% (active).

Turning to `CC(=O)NC1=C(C#N)C(c2ccccc2Cl)c2c(ccc3ccccc23)O1` (stereo not given), the growth was 70.8% (inactive).

Take `CCN1CCN(C(=O)[C@@]2(C)CC[C@]3(C)CC[C@]4(C)C(=CC(=O)[C@@H]5[C@@]6(C)CC[C@H](OC7C[C@@H](O)[C@@H](O)C(C)O7)C(C)(C)[C@@H]6CC[C@]54C)[C@@H]3C2)CC1` (stereo not given in full): the growth is -64.7% (active).

Consider `O=c1[nH]ncc(Br)c1Br`, for which the growth was 63.6% (inactive).

As to `Cn1c(=O)c2c(ncn2CC(=O)Nc2ccc(S(N)(=O)=O)cc2)n(C)c1=O`, the growth was 105% (inactive).

Take `O=c1c(CNc2ccc(S(=O)(=O)Nc3ncccn3)cc2)coc2ccccc12`: the growth was 90.1% (inactive).

Regarding `NS(=O)(=O)c1ccc(CCNC(=O)/C=C/c2ccc(Cl)cc2)cc1`, the growth was 92.9% (inactive).

As for `Cc1cccc2c1NC(=O)[C@@]21[C@H](C(=O)c2ccccc2)[C@]2(C(=O)Nc3ccccc32)[C@H]2CCCN21`, the growth is 10.3% [100 µM] (inactive).

Regarding `N#C/C(=C\c1ccc(-c2ccccc2)o1)c1nc(-c2ccco2)cs1`, the growth is 92.3% (inactive).

With `COc1ccc(-c2n[nH]nc2-c2cc3ccccc3s2)cc1O`, the growth is 32.4% (inactive).

`COc1ccc(C(=O)c2ccc(C)cc2)c(OC)c1OC`: the growth was 91.8% (inactive).

As for `CC1(C)C(=O)/C(=C\c2ccco2)C[C@]2(C)[C@H]3CC[C@@H]4[C@@H](C(=O)/C=C/c5ccco5)CC[C@@]4(C)[C@]3(C)CC[C@@H]12`, the growth is 87.2% (inactive).

As for `Fc1ccc(Nc2ccc3c(OCCCN4CCOCC4)cccc3n2)cc1F`, the growth was 81.6% (inactive).

Regarding `O=C(N/N=C\c1ccccc1O)C1CC1`, the growth was 93.6% (inactive).

As for `O=C(O)/C(=C/c1ccc(O)cc1)c1ccccc1`, the growth is 96.9% (inactive).

For the compound `CC(=O)Cc1nsc(NC(=O)c2ccoc2COc2ccccc2)n1`, the growth is 90.2% (inactive).

As to `CCNCCCn1c2c(c3ccc([N+](=O)[O-])cc3c1=O)C(=O)c1cc(OC)cnc1-2`, the growth was 1.09% (active).

On to `CNC(=O)c1cc(Oc2ccc3nc(NC(=O)Nc4ccc(Cl)cc4)sc3c2)ccn1`, for which the growth is 62.3% (inactive).

Consider `N=C(N)N=Nc1ccc(O)cc1`, for which the growth is 104% [100 µM] (inactive).

On to `N#CC1=C(N)Oc2ccc3ccccc3c2C1c1ccccc1` (stereo not given), for which the growth was 42.2% (inactive).

For `COc1ccc(C2=NN(c3nc(-c4ccc(OC)cc4)c(C#N)c(=O)n3C)C(=O)CC2)cc1`, the growth is 88.8% (inactive).

With `Cc1cc(N=O)cc(C(C)(C)C)c1O`, the growth is 101% (inactive).

Consider `O=C1C(=O)c2ccccc2C(O)=C1CCCc1ccc(C2CCCCC2)cc1`, for which the growth is 43.2% (inactive).

For `COc1ccc(/C=C(\C#N)c2cc3ccccc3n2C(C)=O)cc1`, the growth is 91% (inactive).

Regarding `O=C(N/N=C\c1c(O)ccc2ccccc12)C1CC1`, the growth was 66.5% (inactive).

Regarding `COc1ccc(-n2c(/C=C/c3ccc(O)c(OC)c3)cc(/C=C/c3ccc(O)c(OC)c3)nc2=O)cc1`, the growth was 66.6% (inactive).

Take `OCCNc1nc(Nc2ccc(Cl)c(Cl)c2)nc2ccccc12`: the growth is 37.2% (inactive).

Take `O=C(/C(=C(\C(=O)c1ccccc1)c1ccccc1)c1ccccc1)c1ccccc1`: the growth is 62.5% (inactive).

On to `O=C(NC(Cc1cn(Cc2ccccc2)cn1)C(=O)O)OCC1c2ccccc2-c2ccccc21` (stereo not given), for which the growth is 108% (inactive).

For the compound `NCCn1cc(-c2nc(-c3c[nH]c4ncccc34)cs2)c2ccccc21`, the growth was 78.7% (inactive).

As for `COc1cccc(-c2nn(-c3ccccc3)cc2-c2ccnc(NCCNS(=O)(=O)c3ccc(C(F)(F)F)cc3)c2)c1`, the growth was -36.1% (active).

As to `CC[C@H](CC[C@@H](C)[C@H]1CC[C@H]2[C@@H]3/C(=C/c4cccnc4)C(=O)C4=CC(=O)CC[C@]4(C)[C@H]3CC[C@]12C)C(C)C`, the growth was 86.3% (inactive).
